Data: PubChem BioAssay (NCI)
The panel holds about 79,000 compounds, 15% with a hit somewhere; the sample as a whole holds those more often. Values without a mark were called inactive. Active and inactive are the calls of the source. No stated cut-off is given here; in the data, active means growth inhibition above about 70%; inactive means the rest.

Assay: NCI Yeast Anticancer Drug Screen. Data for the rad50EPP+ strain (AID 151);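 further: 0% = growth of vehicle-treated control cultures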
Conditions: S. cerevisiae rad50 mutant strain, active compounds read high
Experimental: Growth inhibition of yeast strains with defined genetic alterations is measured as a screen for potential anti-cancer activity. Selected strains with alterations in DNA damage repair or cell cycle control were exposed to compounds and growth inhibition was measured relative to vehicle treated controls. The strain used in this assay is rad50EPP+

| SMILES | growth inhibition (at 1.2 µM) [%] | growth inhibition (at 3.7 µM) [%] | growth inhibition (at 11.0 µM) | growth inhibition (at 33.0 µM) | growth inhibition (at 100.0 µM) |
| --- | --- | --- | --- | --- | --- |
| O=[N+]([O-])c1cc[n+]([O-])c(Cl)c1 | 8 | 14 | 44% | 94% (active) | 98% (active) |
| Cc1cc(C)c2[s+]snc2c1 | 1 | 5 | 5% | 20% | 80% (active) |
| COC(=O)c1cnc(Cl)c([N+](=O)[O-])c1 | 14 | 48 | 93% (active) | 98% (active) | 99% (active) |
| c1ccc(-c2cc(C3CO3)c3ccccc3n2)cc1 (stereo not given) | 2 | 6 | 24% | 46% | 68% |
| CC1=CC(=O)C=CC1=Nc1cc(Cl)c(O)c(Cl)c1 | -31 | -15 | -16% | 27% | 70% (active) |
| CC(C)(CN1CCCCC1)C(=O)/C=C/c1c(Cl)cccc1Cl | -2 | 0 | 22% | 50% | 47% |
| CC1CCN(CCC(=O)c2ccc([N+](=O)[O-])cc2)CC1 | 1 | 1 | 3% | 15% | 19% |
| Cn1c(-c2ccc(/C=N\N3CCN(/N=C/c4ccc(-c5c[n+]6ccsc6n5C)cc4)CC3)cc2)c[n+]2ccsc12 | 30 | 51 | 49% | 59% | 78% (active) |
